Reference: PubChem BioAssay AID463110 (The Scripps Research Institute Molecular Screening Center, 2010)
The other results are listed elsewhere or left out. Activity calls are given as the source filed them.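 Rule for the calls: active = inhibition of the enzyme GSTO1 above about 75% (limit read from the data); inactive = inhibition below that limit.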

Molecular target: Glutathione S-transferase omega-1 (Homo sapiens) (UniProt P78417)
Experiment: inhibitors of purified human GSTO1, late-stage follow-up, biochemical, gel ABPP, SE-Rh probe, percent inhibition (AID 463110)
Settings: recombinant GSTO1, gel ABPP SE-Rh probe fluorescence; at 1 µM; stronger effect = higher value

Sequence of Glutathione S-transferase omega-1 (Homo sapiens) (P78417 whole entry, looked up): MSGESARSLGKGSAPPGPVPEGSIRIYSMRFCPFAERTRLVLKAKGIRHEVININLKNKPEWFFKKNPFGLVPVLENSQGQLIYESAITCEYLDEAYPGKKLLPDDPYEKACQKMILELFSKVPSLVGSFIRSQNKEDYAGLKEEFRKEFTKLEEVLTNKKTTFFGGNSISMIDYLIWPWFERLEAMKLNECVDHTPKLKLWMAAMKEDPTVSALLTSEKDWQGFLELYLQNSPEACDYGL

Compound | inhibition
Cc1ccc(N(Cc2cc(=O)[nH]c3ccccc23)C(=O)CCl)cc1 | 36% (inactive)
O=c1cc(CCl)nc2scc(-c3ccccc3)n12 | 82% (active)
O=C(c1[nH]ncc1-c1ccc(Cl)cc1)C1CO1 (stereo not given) | 29% (inactive)
COc1ccc(C(C(=O)NC2CCCCC2)N(C(=O)CCl)c2ccccc2Cl)cc1 (stereo not given) | 23% (inactive)
CCC1(CC)Cc2ccccc2-c2nc(CCl)[nH]c(=O)c21 | 79% (active)
